Compound activity from PubChem BioAssay.
Sampled rows, rich in hits. Any-hit rate of the full collection: about 12%.
G9a block – qHTS Assay for Inhibitors of Histone Lysine Methyltransferase G9a; Histone-lysine N-methyltransferase EHMT2 (Homo sapiens), Q96KQ7; G9a H3K9 monomethylation, AlphaScreen, 2 h; Potency, µM (top dose mostly 102 µM), inactives show at the highest dose activity, negative = inhibition, hits mostly inhibitors; 8.8% of 350,000 active; note: % is set by controls: 0 for no effect and ±100 for the full control effect; nearly all actives have a fitted effect of over 75% in size
Target sequence (Q96KQ7 913-1193 limits assumed): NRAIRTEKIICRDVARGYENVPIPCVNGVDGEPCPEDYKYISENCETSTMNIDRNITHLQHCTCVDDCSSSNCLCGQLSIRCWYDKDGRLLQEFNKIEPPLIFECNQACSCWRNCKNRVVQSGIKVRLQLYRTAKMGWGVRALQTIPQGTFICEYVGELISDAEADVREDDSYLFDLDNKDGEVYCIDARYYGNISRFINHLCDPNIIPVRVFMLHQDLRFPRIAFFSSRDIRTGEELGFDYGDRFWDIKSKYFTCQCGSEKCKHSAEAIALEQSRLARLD
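AlphaScreen read-out: biotin-H3K9 peptide (500 nM) methylation by 20 nM enzyme with 20 uM SAM, 2 h at room temperature after 15 min compound preincubation; anti-monomethyl H3K9 antibody plus donor/acceptor beads, 10 min dark.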
PLK1 PBD block – qHTS for Inhibitors of PLK1-PDB (polo-like kinase 1 - polo-box domain): Primary Screen. 2.8% of 360,000 active. Serine/threonine-protein kinase PLK1 (Homo sapiens), P53350. Potency, µM, without a hit: max response, negative = inhibition, usual class: inhibitors. Plk1 PBD binding of FITC phosphopeptide, fluorescence polarization; note: series mostly up to about 57 µM; % is set by controls: 0 for no effect and ±100 for the full control effect; nearly all actives have a fitted effect of over 65% in size
HP1b chromo inh – HTS for Inhibitors of HP1-beta Chromodomain Interactions with Methylated Histone Tails. Potency, µM (top dose mostly 114 µM), for the others: at the top dose activity change, negative = inhibition, hits mostly inhibitors. AlphaScreen HP1-beta / biotin-H3K9me3 peptide binding. 0.56% of 390,000 active. AID 540317, 2011; note: nearly all actives have a fitted effect of over 70% in size
Target sequence (P83916 whole entry, looked up): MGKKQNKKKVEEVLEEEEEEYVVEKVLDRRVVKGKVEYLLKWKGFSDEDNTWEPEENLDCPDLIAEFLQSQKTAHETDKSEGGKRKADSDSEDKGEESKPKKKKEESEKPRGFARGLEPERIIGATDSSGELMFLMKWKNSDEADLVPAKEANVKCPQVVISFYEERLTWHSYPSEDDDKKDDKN
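Compound inhibition of the preformed complex between 50 nM HP1-beta and 50 nM biotinylated H3K9me3 peptide was read by AlphaScreen. Buffer was PBS pH 7.4 with 0.01% Tween-20. Incubations ran 30 min at room temperature, with 10 ug/mL donor/acceptor beads.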
BAZ2B inh – qHTS Assay for Inhibitors of BAZ2B; Potency, µM (series often up to 114 µM), for inactives: at the highest dose activity change, negative = inhibition, most hits filed as inhibitors; 4.4% of 360,000 active; AlphaScreen BAZ2B-H3K14Ac peptide displacement; note: % is set by controls: 0 for no effect and ±100 for the full control effect; nearly all actives have a fitted effect of over 60% in size
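In this displacement format the biotinylated H3(5-23) peptide acetylated at Lys14 serves as ligand at 50 nM, with BAZ2B at 50 nM in PBS pH 7.4 containing 0.01% Tween-20. Donor and acceptor beads are 10 ug/mL final.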
JMJD2A Tudor – qHTS Assay for Inhibitors of JMJD2A-Tudor Domain; Lysine-specific demethylase 4A (Homo sapiens), O75164; AlphaScreen JMJD2A-Tudor / H3K4me3 peptide binding; Potency, µM (highest dose often 114 µM), inactives show at the highest dose activity change, negative = inhibition, usual class: inhibitors; 4.4% of 390,000 active; note: % is set by controls: 0 for no effect and ±100 for the full control effect; nearly all actives have a fitted effect of over 50% in size
Sfp inh – qHTS Assay for Inhibitors of Bacillus subtilis Sfp phosphopantetheinyl transferase (PPTase). 4'-phosphopantetheinyl transferase ffp (Bacillus subtilis), Q9F4F7. Biochemical Sfp PPTase activity, qHTS. Potency, µM, for inactives: largest response in the series, negative = inhibition, actives largely listed as inhibitors. 3.5% of 310,000 active;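 note: the enzyme is Sfp with the accession as filed and its product quenches rhodamine fluorescence; 0% = enzyme reaction without inhibitor and -100% = no enzyme wells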
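Reaction rates are the 30-min fluorescence difference (ex 525, em 598 nm) in wells containing 15 nM Sfp, 5 uM rhodamine-CoA and 12.5 uM BHQ-2-YbbR at pH 7.6 with 10 mM MgCl2.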
An asterisk follows results filed as active; ? = inconclusive; . = no result given; [ ] = dose if it differs, or a comment. Calls come from the whole dose curve; as a rule, active = well fitted curve in the direction sought with a large enough effect; inconclusive = small, poorly fitted or top-dose-only effect, or another doubt; inactive = no such curve, though single readings can be large; an effect the other way counts as inactive or inconclusive. Potency is the fitted concentration of half-maximal effect.

SMILES	G9a block	PLK1 PBD block	HP1b chromo inh	BAZ2B inh	JMJD2A Tudor	Sfp inh
CCCCCc1cc(=O)oc2c(C(CCN3CCCC(C)C3)c3ccc4c(c3)OCO4)c(OC)cc(OC)c12 (stereo not given)	?	-1%	-7%	32µM*	?	0%
COc1ccc(CCN2CC(C(=O)N(C)CCc3cn[nH]c3)CCC2=O)cc1 (stereo not given)	-11%[12.7 µM]	5%	48%	6%	14%	15%
c1ccc2ncccc2c1	.	-10%	19%	.	-18%	.
O=c1cc2c(n[nH]1)CCCC2	?	-6%	22%	?	56µM*	6%
COC(=O)[C@]12CCCCC=C1N(Cc1cccc3ccccc13)C(=O)[C@H](CC(=O)NCc1ccc(OC)c(OC)c1)C2	.	-12%	.	.	.	.
O=C(COC(=O)c1ccc(S(=O)(=O)N2CCCC2)cc1)Nc1ccc(N2CCOCC2)cc1	30%[59 µM]	9.5µM*	?	-24%	-26%[11.4 µM]	-12%
O=C1NC(=S)SC1=Cc1cc(Br)ccc1O	.	27µM*	?	.	20µM*	.
O=C(O)COc1ccccc1C1C2C(=O)N(c3ccc(F)cc3)C(=O)C2ON1c1ccccc1 (stereo not given)	1%[12.7 µM]	27µM*	-6%	-28%	-16%[11.4 µM]	15%
Cc1ccc(C)c(N2CCN(C(=O)CSc3ccsc3[N+](=O)[O-])CC2)c1	32µM*	-22%	-16%	?	?	3%
CCc1nnc(NS(=O)(=O)c2ccc(NC(=O)Nc3ccc(OC)cc3)cc2)s1	.	-6%	16%	-9%	-14%	12%
c1ccc(CCc2nc3ccccc3[nH]2)cc1	5%	-10%	40%	1%	-8%	19%
Cc1cccc(N2CCN(C(=O)c3ccc4c(c3)NC(=O)C(CSCc3cccc(F)c3)N4)CC2)c1C (stereo not given)	10µM*	.	.	?	.	89µM*
COc1cc(/C=N/Nc2ccc(C(F)(F)F)cn2)cc(OC)c1O	40µM*	-7%	-2%	-18%	-8%	?
Cc1ccccc1-n1cc(-c2ccc(Br)cc2)nc1SCC(N)=O	-39%[59 µM]	4%	-10%	?	?	-5%
COc1cc(NS(=O)(=O)c2ccc(C)cc2C)cc(OC)c1OC	79µM*	-1%	29%	?	-6%	-3%
CCCCOC(=O)C1C2CCC(O2)C1C(=O)OCC (stereo not given)	.	3%	22%	.	-9%	.
[O-]/[N+](=C\c1ccncc1)c1ccc(Br)cc1	40µM*	21µM*	-10%	?	-31%	?
CCOc1ccc(C(NC(=O)/C=C/c2ccco2)c2ccc(OC)c(OC)c2)cc1 (stereo not given)	28µM*	-9%	-16%	?	-34%	?
CCc1cccc(NC(=O)CCc2nc3sc4c(c3c(=O)[nH]2)CCCC4)c1	-32%	-5%	6%	71µM*	?	.
CCc1ccc(S(=O)(=O)c2cn(Cc3ccccc3F)c3cc(OC)c(OC)cc3c2=O)cc1	-42%[59 µM]	.	41%	-6%	-11%	.
COc1ccc(Cl)cc1-c1cc(C(=O)NC2CCCCC2)[nH]n1	.	-9%	.	.	.	.
O=C(c1csnn1)N1CCC2(CCCN(C(c3ccccc3)c3ccccc3)C2)CC1	4%[12.7 µM]	.	.	.	.	-15%
NC(=O)c1cc2cc(Br)ccc2o/c1=N/NC(=O)c1cccc(F)c1	-8%	-8%	22%	4%	-2%	-1%
CSCC[C@H](N)C(=O)N[C@@H](C)C(=O)NCC(=O)N[C@@H](CCCN=C(N)N)C(=O)N[C@@H](CO)C(=O)NCC(=O)N[C@@H](CC(=O)O)C(=O)N[C@@H](CO)C(=O)N[C@@H](CC(=O)O)C(=O)N[C@@H](CCC(=O)O)C(=O)N[C@@H](CC(=O)O)C(=O)N[C@@H](CC(C)C)C(=O)N[C@@H](CC(C)C)C(=O)N[C@@H](CCCCN)C(=O)N[C@@H](C)C(=O)N[C@H](C(=O)O)C(C)C	.	.	.	.	.	-1%
